Screening results as filed in PubChem.
Most compounds without a hit are left out; they make up all but 10% or so of the library.
VDR inh: Inhibitors of the vitamin D receptor (VDR): qHTS. VDR-SRC2-3 peptide fluorescence polarization, 2 h. Potency, µM, for inactives: max response, negative = inhibition, most hits filed as inhibitors. actives 0.93% (n = 400,000). AID 504847, 2011; also: potency is read from the fitted curve at half-maximal effect
Target sequence (P11473 whole entry, looked up): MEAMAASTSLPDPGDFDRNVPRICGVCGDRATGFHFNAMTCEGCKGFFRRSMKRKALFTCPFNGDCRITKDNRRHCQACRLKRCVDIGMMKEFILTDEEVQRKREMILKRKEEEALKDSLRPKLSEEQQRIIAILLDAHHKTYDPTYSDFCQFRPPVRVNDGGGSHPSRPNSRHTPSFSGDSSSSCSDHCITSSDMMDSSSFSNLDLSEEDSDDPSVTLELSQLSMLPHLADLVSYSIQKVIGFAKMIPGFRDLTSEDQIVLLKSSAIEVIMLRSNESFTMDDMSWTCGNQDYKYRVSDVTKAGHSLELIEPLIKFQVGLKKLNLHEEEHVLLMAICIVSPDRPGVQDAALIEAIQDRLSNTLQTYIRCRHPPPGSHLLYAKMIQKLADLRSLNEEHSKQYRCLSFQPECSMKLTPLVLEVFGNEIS
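FP read-out; VDR + SRC2-3 coactivator peptide; 23 nl compound by pintool; 2 h RT incubation; reagents held at 4 deg C, protected from light.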
PLK1 PBD block: qHTS for Inhibitors of PLK1-PDB (polo-like kinase 1 - polo-box domain): Primary Screen; Plk1 PBD binding of FITC phosphopeptide, fluorescence polarization; actives 2.8% (n = 360,000); Potency, µM, inactives show max response, negative = inhibition, actives largely listed as inhibitors; also: potency is read from the fitted curve at half-maximal effect; series mostly up to about 57 µM; nearly all actives have a fitted effect of over 65% in size
Sfp inh: qHTS Assay for Inhibitors of Bacillus subtilis Sfp phosphopantetheinyl transferase (PPTase). 4'-phosphopantetheinyl transferase ffp (Bacillus subtilis), Q9F4F7. Biochemical Sfp PPTase activity, qHTS. Potency, µM, inactives show largest response in the series, negative = inhibition, hits mostly inhibitors. actives 3.5% (n = 310,000). AID 1490, 2009;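 also: the enzyme is Sfp with the accession as filed and its product quenches rhodamine fluorescence; potency is read from the fitted curve at half-maximal effect; 0% = enzyme reaction without inhibitor and -100% = no enzyme wells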
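Sfp 15 nM + cpd, 15 min RT; start w/ rhodamine-CoA 5 uM, BHQ-2-YbbR 12.5 uM (final); 50 mM Hepes pH 7.6, 10 mM MgCl2, 0.01% NP-40, 0.01% BSA; read 525/598 nm at 0 and 30 min.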
G9a block: qHTS Assay for Inhibitors of Histone Lysine Methyltransferase G9a | AID 504332, 2011 | Histone-lysine N-methyltransferase EHMT2 (Homo sapiens), Q96KQ7 | actives 8.8% (n = 350,000) | G9a H3K9 monomethylation, AlphaScreen, 2 h | Potency, µM (top dose mostly 102 µM), for the others: at the top dose activity, negative = inhibition, most hits filed as inhibitors; also: potency is read from the fitted curve at half-maximal effect; nearly all actives have a fitted effect of over 75% in size
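Using a bead-based AlphaScreen, monomethylated H3K9 product from 2 h room-temperature reactions (G9a 20 nM, peptide 500 nM, SAM 20 uM) was detected with 0.5 ug/mL rabbit anti-H3K9me1 antibody.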
Mm-Cpn inhibitor: Inhibitors of TCP-1 ring complex (TRiC) of Methanococcus maripaludis (MmCpn): qHTS; actives 0.031% (n = 330,000); Potency, µM (series often up to 76.9 µM), without a hit: at the top dose activity, negative = inhibition, hits mostly inhibitors; purified Mm-Cpn ATPase, ADP Transcreener TR-FRET; Chaperonin Mm-Cpn (Methanococcus maripaludis); also: potency is read from the fitted curve at half-maximal effect; nearly all actives have a fitted effect of over 80% in size
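Quantitative HTS used 25 nM Mm-CPN and 10 uM ATP in magnesium/KCl Tris buffer, pH 7.4, with 1 mM DTT. Hydrolysis ran 30 min at 37°C; ADP was read by HTRF.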
CCT modulator: High-Throughput Screening for Modulators of Cytosolic Chaperonin Activity; purified chaperonin ATPase assay, HTRF ADP detection, 30 min; actives 0.3% (n = 360,000); activity change, % (no concentration beside the values), hits read low; in the data active = activity change below about -30%
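Enzyme 40 or 20 nM (batch-dependent) in Tris pH 7.4/KCl/MgCl2/DTT; cpd 76 uM single point; ATP 10 uM; 30 min 37 °C; Transcreener ADP HTRF detection, 30 min RT; ratio 665/615.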
* = called active by the depositor; ? = inconclusive; · = no result given; [ ] = dose if it differs, or a comment. Unless noted, calls follow the shape of the dose curve; as a rule, active = well fitted curve in the direction sought with a large enough effect; inconclusive = small, poorly fitted or top-dose-only effect, or another doubt; inactive = no such curve, though single readings can be large; an effect the other way counts as inactive or inconclusive. Unless noted, % is scaled to controls: 0 for no effect and ±100 for the full control effect.

SMILES	VDR inh	PLK1 PBD block	Sfp inh	G9a block	Mm-Cpn inhibitor	CCT modulator
O=C(N[C@@H](Cc1ccccc1)C(=O)O)c1ccc(C(F)(F)F)cc1	-7%	-3%	14%	-33%[59 µM]	·	-1
CS(=O)(=O)N(CC(=O)Nc1ccc(Br)cc1)c1ccccc1Br	6%	·	·	8%[59 µM]	·	·
COc1ccccc1CNC(=O)COC(=O)c1cccc(S(=O)(=O)N2CCOCC2)c1	-3%	-6%	·	13µM*	-2%	-1
COc1cccc(-c2nnc(SCC(=O)NCc3ccc4c(c3)OCO4)n2Cc2ccco2)c1	16%	-13%	40µM*	45µM*	-1%	1
C/C(=N\NC(=O)c1cccc(N/N=C(\C)c2ccccc2)c1)c1ccccc1	?	-11%	12%	2.8µM*	1%	0
O=C(COc1ccc(Br)cc1)Nc1ccccc1N1CCCC1	1%	-5%	20%	45µM*	0%	1
S=C(Nc1ccc(N2CCOCC2)cc1)Nc1ccc2nc(-c3ccco3)c(-c3ccco3)nc2c1	-18%	?	-30%	32µM*	-11%	-7
CCOCC(O)COc1ccc(NC(=O)CC[S+](C)C)cc1 (configuration not stated)	-5%	·	14%	-8%[12.7 µM]	·	·
CC1=C(C(N)=O)C(c2ccc(C)cc2)n2nc(SCc3ccccc3F)nc2N1 (configuration not stated)	-27%	·	·	-11%[59 µM]	·	·
CCc1ccccc1-n1nnnc1SCC(=O)Nc1ccc(N2CCN(C)CC2)cc1	-21%	-1%	6%	50µM*	-1%	-1
COc1ccccc1Cc1c(-c2ccco2)nc2ccc(Cl)cn12	·	?	·	·	·	0
CCC(C)C(N)C(=O)O (configuration not stated)	0%	·	14%	4%[12.7 µM]	·	·
CN1C(=O)/C(=C2/C=Cc3ccccc3N2CCCS(=O)(=O)O)SC1=S	0%	-6%	-17%	?	-3%	1
CCc1cccc(C)c1NC(=O)CSc1nc(C)cc(C)c1C(=O)Nc1ccccc1	8%	·	·	-7%[59 µM]	·	·
Cc1nn(-c2ccccc2)c2[nH]c(=O)c(CNc3ccc(N4CCOCC4)cc3)cc12	-12%	3µM*	45µM*	32µM*	-2%	1
Cc1ccc(N=Cc2cccc(O)c2O)c(C)c1	20µM*	·	3.5µM*	?	-6%	·
Cc1ccc(C)c(Cn2c(=O)n(Cc3ccc4c(c3)OCO4)c(=O)c3oc4ccccc4c32)c1	10%	·	·	-2%[59 µM]	·	·
OC(CN1CCCC1)Cn1ccc2ccccc21 (configuration not stated)	-2%	-4%	-8%	14µM*	-1%	1
COc1ccc(NCC(=O)N/N=C/C=C\c2ccccc2)cc1	-29%	-8%	3%	28µM*	-1%	-3
O=C(C[n+]1cc(Br)cc(Br)c1)c1ccc(-c2ccccc2)cc1	-6%	-13%	-4%	25µM*	-10%	-1
COc1ccc(-c2cc(=O)oc3c(O)c(O)ccc23)cc1	1%	-10%	6%	8.9µM*	-1%	0
COc1cc2nc(NCCc3cccc(C)c3)n3nc(-c4ccccc4)nc3c2cc1OC	-15%	·	·	-12%[59 µM]	·	·
O=C1/C(=C/c2ccccc2)N=C(N2CCOCC2)N1c1cccc(Cl)c1	?	-3%	-15%	55%	-1%	-5
CNC(=O)Nc1ccc2snnc2c1	-2%	-11%	-4%	50µM*	?	-2
CC1CN(c2ccc([N+](=O)[O-])c(NCCOc3ccc(Cl)cc3)c2)CC(C)N1 (configuration not stated)	3%	0%	?	45µM*	-2%	0
SMILES	VDR inh	PLK1 PBD block	Sfp inh	G9a block	Mm-Cpn inhibitor	CCT modulator
CC1CCN(C2CC(=O)N(c3ccccc3)C2=O)CC1 (configuration not stated)	-7%	-2%	-14%	28µM*	2%	2
Oc1ccc(Nc2ncnc3c2oc2ccccc23)cc1	2%	3%	-11%	?	-2%	2
CCCn1c(C)cc(C(=O)CN2C(=O)c3ccccc3S2(=O)=O)c1C	·	2%	·	·	·	-3
CC(/C=N/NC(=O)c1cc(C(C)C)[nH]n1)=C\c1ccccc1	-19%	30µM*	20%	-5%	-1%	-1
COc1cc(OC)c(NC(=O)N2CCc3cc(S(=O)(=O)N4CCC(C)CC4)ccc32)cc1Cl	-7%	·	·	-1%[59 µM]	·	·
Cc1nnc(N2C(=O)C(O)=C(C(=O)c3ccco3)C2c2ccc(C(C)C)cc2)s1 (configuration not stated)	?	-20%	56µM*	45µM*	-14%	-2
c1ccc(-c2nc(NCc3cccs3)c3ccccc3n2)cc1	2%	1%	4%	25%	0%	-48*
CC1CCCN(C(=O)COc2ccc3c(c2)OCO3)C1 (configuration not stated)	1%	-12%	16%	·	3%	0
COc1ccc(-c2cnc(C)o2)cc1S(=O)(=O)Nc1ccc(F)cc1F	3%	·	·	3%[59 µM]	·	·
CC1=C(C(=O)OCC(Cl)(Cl)Cl)N2C(=O)C(NC(=O)Cc3ccccc3)C2SC1 (configuration not stated)	-10%	-29%	?	40µM*	3%	-2
Cc1ccc(CN(C(=O)COc2cccc([N+](=O)[O-])c2)c2ccccn2)o1	11%	·	·	-2%[59 µM]	·	·
Cc1ccc(Nc2nnc(SC3CCOC3=O)s2)cc1 (configuration not stated)	-10%	-21%	-2%	10µM*	-1%	-2
CN(C)S(=O)(=O)N(CC(=O)NCCSc1ccccc1)c1ccccc1	5%	·	·	-2%[59 µM]	·	·
CC(C)c1ccc(NC2CCCN(C(=O)c3ccsc3)C2)cc1 (configuration not stated)	-15%	-1%	7%	-11%	0%	-1
COc1ccc(N/N=C(\C#N)C(=N)SCc2ccccc2)cc1	?	-4%	-13%	28µM*	1%	1
